# Reference: PubChem BioAssay AID686979 (National Center for Advancing Translational Sciences (NCATS), 2013)
# Several values for one entry are separate records, joined by “and”; a condition that tells them apart may be missing. Identical values can stand only once. About 50,000 (12%) of roughly 420,000 compounds were called active. Not shown: some 26% with an inconclusive outcome. The entries come from a sample that favours actives as a whole. A call without a number means that no potency is given here. A number with no mark means an inactive call. The call rests on the fitted dose curve; in most records, active means well fitted inhibition curve with a large enough effect; inconclusive means small, poorly fitted or top-dose-only effect; inactive means flat fitted curve, though single readings scatter.
# Test: qHTS for Inhibitors of human tyrosyl-DNA phosphodiesterase 1 (TDP1): qHTS in cells in presence of CPT; further: nearly all actives have a fitted effect of over 55% in size
# Details: chicken DT40 Tdp1-/-;hTDP1 cells + 20 nM CPT, ATP luminescence, 48 h; series mostly up to 46.2 µM
# Source text: Human tyrosyl-DNA phosphodiesterase 1 (TDP1) is a novel repair gene, and we propose to use it as a new target for anticancer drug development. TDP1 is not an essential protein, but under treatment with topoisomerase I poison (camptothecin: CPT), TDP1 works as a critical factor for cell survival. To directly identify novel TDP1 inhibitors active in a cellular environment, we have knocked-out the Tdp1 gene in chicken DT40 cells (Tdp1-/-) and generated a complemented counterpart cells that contains a stable transfection of the human TDP1 gene (Tdp1-/-;hTDP1 cells). For the primary screen, Tdp1-/-;hTDP1 cells will be exposed to small molecules in the presence or absence of CPT, and their growth kinetics will be evaluated after 48 hours by measuring ATP activity. […] The hit compounds will then be evaluated in the presence or absence of CPT using Tdp1-/- cells. […] In tertiary assays, biochemical gel-based assays will be used to assess whether the hit compounds specifically target TDP1. To this end, we have screened this cell line against the MLSMR in two primary screens. In one screen we add CPT and in the other we screen in the absence of CPT; this AID represents the screen where CPT was present. NIH Chemical Genomics Center [NCGC] NIH Molecular Libraries Probe Centers Network [MLPCN] MLPCN Grant: MH095538 Assay Submitter (PI): Yves Pommier, NCI
# DT40-hTDP1 cells with 20 nM Camptothecin (add 20 microL of 1 mM CPT stock in 1 L of cell culture medium) were dispensed at 400 cells/5microL/well in tissue culture treated 1536-well white wall/solid bottom assay plates (Greiner Bio-One North America, NC, U.S.A.) using a Multidrop Combi 8 channel dispenser (Thermo Fisher, Waltham, MA, USA). 23 nL compounds and controls were transferred using the pin tool (Kalypsys, San Diego, CA, USA) to the assay plates. The assay plates were then incubated at 37 masculineC for a minimum 48 hr. Three microL of Cell Titer Glo solution was added to the plates and incubated at RT in dark for 30 min. Luminescence was read using ViewLux (Perkin Elmer) with 1 sec exposure slow speed, high gain and 2x binning.
# Potency means the concentration at half of the fitted maximal effect.
Structure (SMILES),Potency,"activity change, negative = growth inhibition"
CCN(CC)CCn1c(/N=C/c2cc(Br)ccc2O)nc2ccccc21,inactive,
CC1CCC(NC(=O)c2ccc(N3CCCC3=O)cc2)CC1 (stereo unspecified),inactive,
Cc1ccc(C(=O)Nc2ncccc2C)cc1S(=O)(=O)N1CCOCC1,inactive,
Cc1ccc(CN2CCN(Cc3ccc4ncccc4c3)CC2CCO)cc1 (stereo unspecified),inactive,
CC(=O)O[C@]1(C(C)=O)CC[C@H]2[C@@H]3C=C(C)C4=CC(=O)CC[C@]4(C)[C@H]3CC[C@@]21C,inactive,
Nc1nc(SCc2ccc([N+](=O)[O-])cc2)c2ncn(C3OC(CO)C(O)C3O)c2n1 (stereo unspecified),inactive,
CC(C)(C)C(=O)OCc1nc(-c2ccc(O)c(O)c2)cs1,6.51 µM (active),
COc1cc(NC(=O)COC(=O)c2ccc([N+](=O)[O-])s2)cc(OC)c1OC,inactive,
Cc1nc2cc(NC(=O)[C@@H]3C[C@@H](Sc4ccccn4)CN3Cc3ccccc3C)ccc2s1,inactive,
CCC(C)CCN1CCN=C1N(C)C (stereo unspecified),inactive,
C=CC[C@@H](CC(=O)NCCO)C(=O)N[C@H](C)COC(=O)[C@@H](CC=C)CC(=O)OC(C)(C)C,inactive,
COCCNc1cc(NCCOC)c([N+](=O)[O-])cc1[N+](=O)[O-],inactive,
Cc1c(C(=O)NCCN(C)C)oc2ccc(S(=O)(=O)N3CCCC3)cc12,inactive,
Clc1ccc(-c2nnc(-c3ccccc3)nc2N2CCSCC2)cc1,16.4 µM (active),
CCOC(=O)c1c(NC(=O)CCC(=O)NCc2ccco2)sc2c1CCCC2,inactive,
O=C(c1cccc([N+](=O)[O-])c1)N1CCN(Cc2ccccc2)CC1,inactive,
Cc1ccc(OCc2n[nH]c(=S)n2-c2ccccc2)cc1,inactive,
CCN(CC)S(=O)(=O)c1ccc2[nH]cc(C(=O)NCCc3ccccc3)c(=O)c2c1,14.6 µM (active) and 23.1 µM (active),
O=C(Nc1ccc(CN2CCOCC2)cc1)c1cc(Cl)ccc1Cl,inactive,
O=C(Nc1ccc(N2CCOCC2)cc1)c1cccc(S(=O)(=O)N2CCOCC2)c1,inactive,
Cc1cc(C)cc(C(=O)N2CCN=C2SCc2ccc([N+](=O)[O-])cc2)c1,inactive,
CCOc1ccc(C2C3=C(CCCC3=O)N(CC(=O)O)C3=C2C(=O)CCC3)cc1,inactive,
Cc1ccc(Cc2c(-c3ccccc3)nc3ccc(Cl)cn23)cc1,inactive,
O=C(Nc1ccccc1F)c1ccc(Cn2cc(Br)cn2)cc1,inactive,
COc1cccc(-c2nnc(NC(=O)c3ccc(S(=O)(=O)N(CC(C)C)CC(C)C)cc3)o2)c1,3.66 µM (active),
CC(C)C(=O)NC(C)c1nnc2n1CCN(Cc1cccc3ncccc13)CC2 (stereo unspecified),,24.6% [at 9.04 µM]

Structure (SMILES),Potency,"activity change, negative = growth inhibition"
O=C(O)C1CCCN(CCC=C(c2ccccc2)c2ccccc2)C1 (stereo unspecified),inactive,
CC(=O)OCC(C)n1c(=O)c2ccccc2n1C(C)=O (stereo unspecified),inactive,
CCCCOCCCNC(=O)C[C@@H]1C[C@@]2(C(=O)OCC)CCCC=C2N(CCC2=CCCCC2)C1=O,13 µM (active),
CCCc1[nH]nc2c1C(c1c(C)nn(-c3ccccc3)c1Cl)C(C#N)=C(N)O2 (stereo unspecified),11.2 µM (active),
Cc1ccc(NC(=O)c2cc([N+](=O)[O-])ccc2Cl)c(O)c1,inactive,
COc1ncc2nc(-c3ccc(Cl)cc3)c(=O)n(C)c2n1,inactive,
CN(C(=O)COC(=O)Cc1ccccc1[N+](=O)[O-])C1CCS(=O)(=O)C1 (stereo unspecified),inactive,
COc1cccc(CNC(=O)c2ccc3c(c2)sc2nc(-c4cccc(OC)c4)cn23)c1,6.51 µM (active),
C[C@H]1CN([C@@H](C)CO)C(=O)CCCn2nncc2CO[C@@H]1CN(C)S(=O)(=O)c1cccc(C#N)c1,inactive,
Cc1ccc(S(=O)(=O)N2[C@@H](c3ccc(Br)cc3)C(C(=O)O)=C[C@H]2CC2CCCC2)cc1,inactive,
O=C(NOCc1ccccc1)c1cccc([N+](=O)[O-])c1,inactive,
C[C@H]1CN([C@@H](C)CO)C(=O)CCCn2nncc2CO[C@@H]1CN(C)Cc1ccc(Oc2ccccc2)cc1,23.1 µM (active),
CN1CCC(=O)N([C@H](CO)Cc2ccccc2)CC1,inactive,
O=C(COc1coc(CN2CCN(c3ccccc3F)CC2)cc1=O)N1CCc2ccccc21,inactive,
CCOC(=O)c1c(SCC(=O)Nc2cccc(C)c2C)nc(=O)[nH]c1C,inactive,
C[C@@H](C(=O)Nc1ccc2ccccc2c1)[C@@H]1C[C@@]1(C)[C@@H](NC(=O)c1cccnc1)c1ccccc1,inactive,
Cc1ccnc(NC(=O)CCCOc2ccccc2)c1,inactive,
O=C(NC(=S)N1CCc2ccccc21)c1ccco1,inactive,
O=C(Nc1ccc(Cl)cn1)c1ccccc1-c1ccccc1,inactive,
COc1cc(F)c(C2=CC(=O)CC(C)(C)C2)cc1F,inactive,
CCCCN(C)CCCNC(=O)CN1N=C(c2ccc(OC)cc2)CCC1=O,inactive,
COc1cccc(NC(=O)CCNS(=O)(=O)c2ccc3c(c2)oc(=O)n3C)c1,inactive,
Fc1ccc(/C=N/n2c(COc3ccccc3)n[nH]c2=S)cc1,inactive,
CC(C)(C)C1CCc2c(sc3nc(SCC(N)=O)nc(N)c23)C1 (stereo unspecified),16.4 µM (active),
COc1cnc(-c2ccccn2)nc1Oc1ccc(C(C)(C)C)cc1,3.66 µM (active),
